Molecules are shown by their SMILES. Some compounds were tested as several samples or in several runs, with calls that do not always agree. Active and inactive are the calls of the source. How the source made its calls: active means hit-call score of the fitted dose curve at least 0.9, where 1 is the maximum; inactive means score below 0.9.

Read-out in assay [1]: Macrophage colony-stimulating factor (MCSF), CSF1 (gene 1435)
The assay is described as follows: BSK_hDFCGF_MCSF: BioMAP Diversity Plus: hDFCGF Assay for Macrophage colony-stimulating factor (MCSF) Biomarker Activity (AID 2283060). The note with it: primary human foreskin fibroblasts; actives raise or lower the signal. The essentials: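 fibroblasts (human foreskin, primary), 24 h post-dose; M-CSF by ELISA; bidirectional fit, DMSO = baseline.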

Assay [2] in a line: BSK_hDFCGF_SRB: Viability Assessment in the BioMAP Diversity Plus: hDFCGF Assay (AID 2283061).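 Further: cells exposed to compound for 24 h before the read.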 The note with it: primary human foreskin fibroblasts. In outline:
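SRB-based viability read on primary human skin fibroblasts at 24 h: TCA fixation, 0.1% dye, 560 nm. Gain or loss of signal is fitted against the DMSO negative control.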

Read-out in assay [3]: TIMP metallopeptidase inhibitor 1 (TIMP1), TIMP1 (gene 7076)
Description: BSK_hDFCGF_TIMP1: BioMAP Diversity Plus: hDFCGF Assay for TIMP metallopeptidase inhibitor 1 (TIMP1) Biomarker Activity (AID 2283062). As to conditions: primary human foreskin fibroblasts; actives raise or lower the signal. In outline: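 Bidirectional curve fitting against DMSO baseline yielded this endpoint, based on ELISA detection of TIMP-1 in primary human foreskin fibroblasts exposed to compound for 24 h.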

Read-out in assay [4]: Matrix Metallopeptidase 1 (MMP1), MMP1 (gene 4312)
Description: BSK_hDFCGF_MMP1: BioMAP Diversity Plus: hDFCGF Assay for Matrix Metallopeptidase 1 (MMP1) Biomarker Activity (AID 2283064). The note with it: primary human foreskin fibroblasts; actives raise or lower the signal. The essentials:
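MMP1 levels quantified by ELISA 24 h after dosing human dermal fibroblast cultures, with parallel SRB total-protein staining for overt cytotoxicity. Data fitted in both directions against DMSO baseline.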

Read-out in assay [5]: Vascular cell adhesion molecule 1 (VCAM1), VCAM1 (gene 7412)
The assay is described as follows: BSK_hDFCGF_VCAM1: BioMAP Diversity Plus: hDFCGF Assay for Vascular cell adhesion molecule 1 (VCAM1) Biomarker Activity (AID 2283065). As to conditions: primary human foreskin fibroblasts; actives raise or lower the signal. In outline: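 Measured after 24 h chemical treatment of primary human skin fibroblasts, VCAM-1 was detected by ELISA and concentration-response analysed in both directions versus DMSO vehicle.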

Read-out in assay [6]: Plasminogen activator inhibitor-1 (PAI1), SERPINE1 (gene 5054)
Description: BSK_hDFCGF_PAI1: BioMAP Diversity Plus: hDFCGF Assay for Plasminogen activator inhibitor-1 (PAI1) Biomarker Activity (AID 2283066). The note with it: primary human foreskin fibroblasts; actives raise or lower the signal. In outline:
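Human skin fibroblast cultures receive chemical for 24 h before PAI-1 is measured by ELISA; signal changes are fitted bidirectionally against DMSO-treated wells.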

Read-out in assay [7]: Interferon-gamma inducible Protein 10 (IP10), CXCL10 (gene 3627)
Description: BSK_KF3CT_IP10: BioMAP Diversity Plus: KF3CT Assay for Interferon-gamma inducible Protein 10 (IP10) Biomarker Activity (AID 2283068). As to conditions: primary human keratinocytes with fibroblasts; actives raise or lower the signal. In outline: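 In a primary skin co-culture of keratinocytes and fibroblasts, IP-10 is quantified by ELISA at 24 h after dosing. SRB staining of parallel wells monitors overt toxicity. Curves are fitted both directions against DMSO.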

Assay [8] is described as follows: BSK_KF3CT_SRB: Viability Assessment in the BioMAP Diversity Plus: KF3CT Assay (AID 2283069).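 Further: total protein by sulforhodamine B staining as a cytotoxicity measure; read 24 h after compound addition.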 As to conditions: primary human keratinocytes with fibroblasts. In outline: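 Cytotoxicity was gauged by SRB staining (0.1% SRB, 10% TCA fixation, 560 nm) of parallel cultures at 24 h. The cells were primary human skin keratinocytes co-cultured with fibroblasts, and activity was fitted in both directions against DMSO.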

Read-out in assay [9]: Interleukin-1 alpha (IL1a), IL1A (gene 3552)
Description: BSK_KF3CT_IL1a: BioMAP Diversity Plus: KF3CT Assay for Interleukin-1 alpha (IL1a) Biomarker Activity (AID 2283070). As to conditions: primary human keratinocytes with fibroblasts; actives raise or lower the signal. The essentials: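 IL-1a was detected by ELISA 24 h after chemical treatment of a co-culture of human skin keratinocytes and foreskin fibroblasts. Gain or loss of signal was fitted against the DMSO baseline.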

Read-out in assay [10]: TIMP metallopeptidase inhibitor 2 (TIMP2), TIMP2 (gene 7077)
The assay is described as follows: BSK_KF3CT_TIMP2: BioMAP Diversity Plus: KF3CT Assay for TIMP metallopeptidase inhibitor 2 (TIMP2) Biomarker Activity (AID 2283071). As to conditions: primary human keratinocytes with fibroblasts; actives raise or lower the signal. The essentials:
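Measurements come from ELISA detection of TIMP-2 at 24 hours in a dosed human keratinocyte and foreskin fibroblast co-culture. DMSO serves as negative control and baseline.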

Read-out in assay [11]: C-C motif chemokine 2 (Homo sapiens) (UniProt P13500)
Description: BSK_KF3CT_MCP1: BioMAP Diversity Plus: KF3CT Assay for Monocyte Chemoattractant Protein 1 (MCP1/CCL2) Biomarker Activity (AID 2283073). The note with it: primary human keratinocytes with fibroblasts; actives raise or lower the signal. The essentials: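 Biomarker MCP-1 is measured by ELISA in primary human keratinocytes co-cultured with foreskin fibroblasts, 24 h after chemical treatment; DMSO serves as the negative control and activity baseline.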

Read-out in assay [12]: Matrix Metallopeptidase 9 (MMP9), MMP9 (gene 4318)
Description: BSK_KF3CT_MMP9: BioMAP Diversity Plus: KF3CT Assay for Matrix Metallopeptidase 9 (MMP9) Biomarker Activity (AID 2283074). The note with it: primary human keratinocytes with fibroblasts; actives raise or lower the signal. In outline:
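MMP-9 quantified by ELISA after 24 h chemical treatment of primary human skin keratinocyte/fibroblast co-cultures; gain or loss fitted against DMSO, with parallel SRB staining (0.1% SRB, 560 nm) for overt cytotoxicity.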

Read-out in assay [13]: CD40, CD40 (gene 958)
The assay is described as follows: BSK_LPS_CD40: BioMAP Diversity Plus: LPS Assay for CD40 Biomarker Activity (AID 2283076). As to conditions: primary human HUVEC with PBMC; actives raise or lower the signal. In outline: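 Using a multiplexed primary human co-culture (umbilical vein endothelium plus PBMC), CD40 was read by ELISA 24 h after dosing, with cytotoxicity tracked by sulforhodamine B staining of parallel cultures and activity fitted bidirectionally versus DMSO.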

Read-out in assay [14]: E-selectin (Homo sapiens) (UniProt P16581)
The assay is described as follows: BSK_LPS_Eselectin: BioMAP Diversity Plus: LPS Assay for Eselectin Biomarker Activity (AID 2283077). As to conditions: primary human HUVEC with PBMC; actives raise or lower the signal. The essentials: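 Dose chemical onto LPS-driven HUVEC/PBMC co-culture; after 24 h, run ELISA for E-selectin; fit up- and down-going responses relative to DMSO control.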

Read-out in assay [15]: Interleukin-8 (IL8), CXCL8 (gene 3576)
Description: BSK_LPS_IL8: BioMAP Diversity Plus: LPS Assay for Interleukin-8 (IL8) Biomarker Activity (AID 2283078). As to conditions: primary human HUVEC with PBMC; actives raise or lower the signal. In outline: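 In this LPS system, chemical-treated human umbilical vein endothelium/PBMC co-cultures were harvested at 24 h for IL-8 ELISA.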

Assay [16] is described as follows: BSK_LPS_SRB: Viability Assessment in the BioMAP Diversity Plus: LPS Assay (AID 2283079).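 Further: total protein by sulforhodamine B absorbance as a cytotoxicity measure; measured one day after compound addition; fitted in both directions against DMSO so loss or gain of signal counts.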 The note with it: primary human HUVEC with PBMC. In outline: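 Cytotoxicity endpoint in human endothelial–PBMC co-culture: 24 h exposure, then SRB (0.1%) staining, 560 nm read.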
Read-out in assay [17]: Monokine induced gamma interferon (MIG), CXCL9 (gene 4283)
The assay is described as follows: BSK_hDFCGF_MIG: BioMAP Diversity Plus: hDFCGF Assay for Monokine induced gamma interferon (MIG) Biomarker Activity (AID 2283063). As to conditions: primary human foreskin fibroblasts; actives raise or lower the signal. The essentials:
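Endpoint derived by bidirectional fitting relative to DMSO; MIG quantified via ELISA in primary human foreskin fibroblasts harvested 24 h after dosing.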

Read-out in assay [18]: urokinase plasminogen activator (uPA), PLAU (gene 5328)
The assay is described as follows: BSK_KF3CT_uPA: BioMAP Diversity Plus: KF3CT Assay for urokinase plasminogen activator (uPA) Biomarker Activity (AID 2283075). The note with it: primary human keratinocytes with fibroblasts; actives raise or lower the signal. The essentials:
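ELISA read-out of uPA 24 h after dosing human skin keratinocytes co-cultured with foreskin fibroblasts. Signal change fitted both ways relative to DMSO; sulforhodamine B on parallel cultures marks overt cytotoxicity.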

Read-out in assay [19]: Intercellular Adhesion Molecule 1 (ICAM1), ICAM1 (gene 3383)
The assay is described as follows: BSK_KF3CT_ICAM1: BioMAP Diversity Plus: KF3CT Assay for Intercellular Adhesion Molecule 1 (ICAM1) Biomarker Activity (AID 2283067). The note with it: primary human keratinocytes with fibroblasts; actives raise or lower the signal. In outline: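 Bidirectional curve fitting against a DMSO baseline was applied to ICAM-1 ELISA signal from primary human skin co-cultures harvested 24 h after treatment, with SRB staining of parallel wells for overt cytotoxicity.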

Read-out in assay [20]: Transforming growth factor beta 1 (TGFb1), TGFB1 (gene 7040)
The assay is described as follows: BSK_KF3CT_TGFb1: BioMAP Diversity Plus: KF3CT Assay for Transforming growth factor beta 1 (TGFb1) Biomarker Activity (AID 2283072). As to conditions: primary human keratinocytes with fibroblasts; actives raise or lower the signal. In outline:
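TGF-b1 ELISA on a 24 h dosed co-culture of human keratinocytes and foreskin fibroblasts; cytotoxicity tracked in parallel cultures by SRB staining.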

Chain of E-selectin (Homo sapiens) (P16581 whole entry, looked up): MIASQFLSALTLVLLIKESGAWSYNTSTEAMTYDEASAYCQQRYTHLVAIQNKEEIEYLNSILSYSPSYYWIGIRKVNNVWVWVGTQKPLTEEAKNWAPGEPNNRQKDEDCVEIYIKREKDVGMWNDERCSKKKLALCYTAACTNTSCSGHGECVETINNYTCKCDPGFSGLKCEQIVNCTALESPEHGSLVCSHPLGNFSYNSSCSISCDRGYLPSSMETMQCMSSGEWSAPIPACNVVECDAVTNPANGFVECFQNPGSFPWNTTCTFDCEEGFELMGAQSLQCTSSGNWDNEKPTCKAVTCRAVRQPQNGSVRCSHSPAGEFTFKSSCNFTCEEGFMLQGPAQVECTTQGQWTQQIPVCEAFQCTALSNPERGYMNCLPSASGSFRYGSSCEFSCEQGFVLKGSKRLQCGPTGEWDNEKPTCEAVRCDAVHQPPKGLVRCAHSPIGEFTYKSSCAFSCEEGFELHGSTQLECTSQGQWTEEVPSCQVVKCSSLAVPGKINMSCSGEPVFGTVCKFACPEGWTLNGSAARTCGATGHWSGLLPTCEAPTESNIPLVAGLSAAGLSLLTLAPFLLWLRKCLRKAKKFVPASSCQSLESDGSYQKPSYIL

Consider `OCC(F)(F)C(F)(F)C(F)(F)C(F)(F)C(F)(F)C(F)F`, for which the result in assay [1], in assay [2], in [3], in assay [4], in [5] and in [6] was inactive. Further, the result in [7], in assay [8], in assay [9], in assay [10], in [11] and in assay [12] was inactive. Besides, the outcome in assay [13], in assay [14], in assay [15] and in assay [16] was inactive.
Regarding `O=C(O)C(F)(F)C(F)(F)C(F)(F)F`, the outcome in assay [1], in [2], in [3], in assay [17], in [4] and in assay [5] was inactive. The outcome in [6], in assay [7], in [8], in assay [9], in assay [10] and in assay [11] was inactive. The outcome in assay [12], in [13], in assay [14], in assay [15] and in assay [16] was inactive.
For `O=C(O)C(F)(F)C(F)(F)C(F)F`, the outcome in assay [1], in assay [2], in [3], in assay [17], in assay [4] and in assay [5] was inactive. For the same molecule, the outcome in assay [6], in assay [7], in [8], in assay [9], in assay [10] and in [11] was inactive. For the same molecule, the outcome in assay [12], in assay [13], in assay [14], in [15] and in assay [16] was inactive.
With `FC(F)(F)C(F)(F)C(F)(F)CI`, the result in [1], in assay [2], in assay [3], in assay [4], in [5] and in assay [6] was inactive. In addition, the result in assay [7], in [8], in assay [9], in [10], in assay [11] and in assay [12] was inactive. Also, the result in assay [18], in assay [13], in [14], in assay [15] and in assay [16] was inactive. In addition, the AC50 in assay [15] is 1840 nM (active).
For `C=CC/C=C/C/C=C/C/C=C/C`, the result in assay [1], in assay [2], in assay [3], in assay [5], in assay [19] and in assay [7] was inactive. Further, the outcome in [8], in assay [9], in assay [10], in [20], in assay [11] and in assay [12] was inactive. The result in [18], in [13], in assay [14], in assay [15] and in [16] was inactive. Also, the AC50 in assay [4] is 16 nM (active); in assay [6], 141 nM (active).
As to `O=S(=O)(OCC(F)F)C(F)(F)F`, the result in assay [1], in [2], in assay [3], in [4], in [5] and in assay [6] was inactive. Moreover, the outcome in [7], in assay [8], in [9], in [10], in assay [11] and in assay [12] was inactive. For the same molecule, the outcome in assay [18], in assay [13], in assay [14], in [15] and in assay [16] was inactive. The AC50 in [6] was 1420 nM (active).
Turning to `O=S(=O)(OCCOC(F)(F)F)C(F)(F)F`, the outcome in assay [1], in assay [2], in assay [3], in assay [4], in assay [5] and in [6] was inactive. Besides, the outcome in [7], in assay [8], in assay [9], in [10], in assay [11] and in [12] was inactive. Besides, the outcome in assay [18], in assay [13], in [14], in assay [15] and in assay [16] was inactive.
As to `FC(F)(F)C(F)(F)CNCC(F)(F)C(F)(F)F`, the outcome in [1], in assay [2], in assay [3], in [17], in [4] and in assay [5] was inactive. Also, the outcome in [6], in assay [7], in assay [8], in [9], in [10] and in [11] was inactive. Also, the result in assay [12], in [13], in assay [14], in assay [15] and in [16] was inactive.

The values above are taken from PubChem BioAssay (EPA / NIEHS).
